Experimental data as given in PubChem BioAssay AID1159580 (chemical genetic matrix, 2015).
The campaign covered roughly 5,500 compounds. About 2,000 (36%) were called active. Not shown: some 18% with an inconclusive outcome. Cut-off read from the data, not from the text of the source: active = normalized growth mostly below about 0.91 (no sharp cut-off); inconclusive = no clear call, values can overlap the other calls; inactive = mostly above about 0.92. The list shows a part of the results.

Experiment: chemical genetic growth profiling, strain panel (AID 1159580);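 note: tested at 20 µM; growth read once vehicle control cultures reached saturation at 30 °C; 1 = growth at the plate median or of vehicle wells; lower values mean less growth of the strain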
Settings: S. cerevisiae deletion strains, growth OD
[1] = locus YAL040C, strain CLN3, stronger effect = lower value
[2] = locus YDR363W, strain ESC2, stronger effect = lower value
[3] = locus YER002W, strain NOP16, stronger effect = lower value
[4] = locus YGR229C, strain SMI1, stronger effect = lower value
[5] = locus YNL153C, strain GIM3, stronger effect = lower value
[6] = locus YNL175C, strain NOP13, stronger effect = lower value
[7] = locus YNL197C, strain WHI3, stronger effect = lower value
[8] = locus YNL224C, strain SQS1, stronger effect = lower value
[9] = locus YOR083W, strain WHI5 (second series), stronger effect = lower value

Measured: normalized growth

CCCCCCC/C=C\CCCCCCCCC(=O)O
inactive: [1] 1.01 | locus YCL061C, strain MRC1 (second series), stronger effect = lower value 1.01 | [2] 1.02 | [3] 1.03 | [4] 1.01 | locus YMR307W, strain GAS1, stronger effect = lower value 1.01 | [5] 0.946 | [6] 0.996 | [7] 1.01 | [8] 1.01 | [9] 1.01

CCCCC/C=C\C/C=C\C/C=C\C/C=C\CCCC(=O)NCC(=O)O
inactive: [1] 1.02 | locus YDR150W, strain NUM1, stronger effect = lower value 1.03 | [2] 1.02 | [3] 1.02 | locus YGR078C, strain PAC10, stronger effect = lower value 0.985 | [4] 0.963 | [5] 1.07 | [6] 0.941 | [7] 1.01 | [8] 0.979 | [9] 0.962
